Results filed as inconclusive are left out. Values without a mark were called inactive. The source made the active and inactive calls. The call rests on the fitted dose curve; in most records, active means well fitted cell-killing curve with a large enough effect; inconclusive means small, poorly fitted or top-dose-only effect; inactive means flat fitted curve, though single readings scatter.
Assay: qHTS assay to identify small molecule inhibitors of chordoma cells - UCH-2 (AID 1259356)
Details: UCH-2 chordoma viability, CellTiter-Glo ATP luminescence, 48 h; series mostly up to 46.1 µM; activity change, negative = inhibition: at the top concentration
Description: NIH Chemical Genomics Center [NCGC]
Chordoma is a rare and slow growing tumor that can occur anywhere along the spine, from the base of the skull to the tailbone. Current treatment options for chordoma is surgery and radiation therapy for those who are not candidates for surgery. But chordomas tend to return in the same location or surrounding areas of the original tumor after surgery and/or radiation. Chemotherapy can slow down the progression of the tumor. As chordoma is slow growing, the general cytotoxic agents that kill fast growing cells are ineffective, and some patients have been reported to respond to molecularly targeted drugs.
NCATS Pharmaceutical Collection (NPC) containing approximately 3000 clinically approved and investigational drugs were used to screen at 15 concentrations in a chordoma cell lines, UCH-2, to identify small molecule compounds that can inhibit chordoma cell growth.
NCGC Assay Protocol Summary:
Human chordoma cell line UCH-2 was dispensed at 800 per well in 4uL of culture medium into white solid bottom 1536-well plates (Corning Life Sciences, Corning, NY) using a Multidrop Combi (Thermo Scientific, Waltham, MA) dispenser. The assay plates were incubated at 37 C and 5% CO2 for an overnight, and then 23nL of compounds dissolved in DMSO and positive control were transferred using a Pintool station (Wako, San Diego, CA). Compound treatment was followed by the addition of 1uL of the combination compounds (1uM Auranofin, 500nM each of Camptothecin, Doxorubicin, Rubitecan, and Topotecan) and assay medium to each well of the assay plates using Flying Reagent Dispenser (FRD, Aurora Discovery, San Diego, CA). The assay plates were incubated at 37 C and 5% CO2 for 48hr. Then 5uL of CellTiter-Glo reagent (Promega Corporation, Madison, WI) was added to each well of the assay plates using FRD. After 30min incubation at room temperature, the luminescence signal was quantified using a ViewLux plate reader (PerkinElmer, Shelton, CT).
On the % scale 0 is the no-effect control and ±100 the full control effect; potency means the concentration at half of the fitted maximal effect.

Structure (SMILES) | activity change, negative = inhibition | Potency
NC(=O)OCCCc1ccccc1 | 3.66% | –
C[C@]12C=CC(=O)C=C1CC[C@@H]1[C@@H]2CC[C@@]2(C)[C@H]1CC[C@]2(C)O | 8.1% | –
CCC1(CC)C(=O)NC(=O)NC1=O | 1.55% | –
CNC(=O)NC(O)C(Cl)(Cl)Cl (stereo not given) | -24.1% | –
COP(=O)(OC)C(O)C(Cl)(Cl)Cl (stereo not given) | 2.81% | –
CCS(=O)(=O)C(C)(C)S(=O)(=O)CC | 1.61% | –
CCOC(=O)NC(O)C(Cl)(Cl)Cl (stereo not given) | -4.35% | –
CC(C)[N+](C)(CCC(C(N)=O)(c1ccccc1)c1ccccc1)C(C)C | 1.59% [at 20.6 µM] | –
CCCCCCCCC(=O)NCc1ccc(O)c(OC)c1 | -12.4% | –
Cc1c(Cl)c(=O)oc2cc(OP(=O)(OCCCl)OCCCl)ccc12 | 7.76% | –
Clc1ccc(CSC(Cn2ccnc2)c2ccc(Cl)cc2Cl)cc1 (stereo not given) | -0.694% [at 20.6 µM] | –
CCC1(c2ccccc2)CCC(=O)NC1=O (stereo not given) | 6.77% | –
CC(C)C(Br)C(=O)NC(N)=O (stereo not given) | 1.91% | –
C[C@@H]1O[C@@H](O[C@@H]2C=C3CC[C@@H]4[C@H](CC[C@]5(C)[C@@H](c6ccc(=O)oc6)CC[C@]45O)[C@@]3(C)CC2)[C@H](O)[C@H](O)[C@H]1O | – | 24.8 nM (active)
CCCC[N+]1(C)[C@@H]2CC(OC(=O)[C@H](CO)c3ccccc3)C[C@H]1[C@@H]1O[C@@H]12 (stereo not given in full) | 8.74% | –
CCN(Cc1ccc(Cl)nc1)/C(=C/[N+](=O)[O-])NC | 1.59% | –
CCOC(=O)c1cncn1C(C)c1ccccc1 (stereo not given) | -3.71% [at 20.6 µM] | –
CC(C)NCC(O)c1ccc(N)c(C#N)c1 (stereo not given) | 3.29% | –
CN1C(=O)[C@@H](NC(=O)c2cc3ccccc3[nH]2)N=C(c2ccccc2)c2ccccc21 | 13.2% | –
O=C(CCCN1CCC(n2c(=O)[nH]c3ccccc32)CC1)c1ccc(F)cc1 | 5.57% [at 20.6 µM] | –

Structure (SMILES) | activity change, negative = inhibition | Potency
Cc1ccc(N=CN(C)C=Nc2ccc(C)cc2C)c(C)c1 | 0.583% | –
Clc1ccc(C(OCCN2CCCCC2)c2ccccc2)cc1 (stereo not given) | 4.62% [at 20.6 µM] | –
CCCC(C)C1(CC)C(=O)N=C(S)NC1=O (stereo not given) | 3.92% | –
CN(C)C(=O)Oc1cc(OC(=O)N(C)C)cc(C(O)CNC(C)(C)C)c1 (stereo not given) | 10.6% [at 20.6 µM] | –
C[C@]12CC[C@H](O)CC1=CC[C@@H]1[C@@H]2CC[C@]2(C)C(=O)CC[C@@H]12 | -14.5% | –
C=CCN1CC[C@]23CCCC[C@H]2[C@H]1Cc1ccc(O)cc13 | 21.5% | –
CC(C)(C)OC(=O)c1ncn2c1[C@@H]1CCCN1C(=O)c1c(Br)cccc1-2 | -2.87% | –
CC(Cc1ccccc1)NCc1ccccc1Cl (stereo not given) | 3.02% | –
C#C[C@]1(O)CC[C@H]2[C@@H]3CCC4=CC(=O)CCC4=C3C=C[C@@]21CC | 0.246% | –
NC(=O)CN1CCCC1=O | 12.6% [at 20.6 µM] | –
N#Cc1nn(-c2c(Cl)cc(C(F)(F)F)cc2Cl)c(N)c1S(=O)C(F)(F)F (stereo not given) | 2.68% | –
C[N+]1(C)[C@@H]2CC[C@H]1CC(OC(=O)C(CO)c1ccccc1)C2 (stereo not given in full) | – | inactive
Cc1ncc2n1-c1ccc(Cl)cc1C(c1ccccc1F)=NC2 | -2.32% | –
O=c1n(Cl)c(=O)n(Cl)c(=O)n1Cl | -9.55% | –
C[N+](C)(C)CCOC(=O)C(O)(c1ccccc1)c1ccccc1 | 0.325% | –
NCc1cccnc1 | 11.7% | –
COc1ccc(C(=O)N2CCCC2=O)cc1 | -9.79% | –
COC(=O)C1=CCCN(C)C1 | -15.3% | –
COc1cc(N)c(Cl)cc1C(=O)NC1CN2CCC1CC2 (stereo not given) | 0.34% | –
C[C@H]1C(=O)O[C@@H]2CCN3CC=C(COC(=O)[C@](C)(O)[C@]1(C)O)[C@H]23 | 6.37% | –
